# “And” between values parts separate entries of the source, which are not always exact repeats. Identical values can stand only once. Where a structure was tested more than once in an assay, its records may differ in their call. The source made the active and inactive calls.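 Rule for the calls, unless noted: active = inhibition at or above 50% relative to wild type and mutant plate controls; inactive = inhibition below 50%.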
# How the values were obtained:
# [1] = reduction of polyQ htt aggregates in cells – imaging, exon1htt(103Q)mCFP cells, high-content imaging, primary screen (AID 483;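 active = visual image review flags a hit and inhibition of aggregation exceeds 20%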;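 note: compound exposure lasted 3 days before fixation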;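 for nuclei count: percent of the per-plate median nuclei count of sample wells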); conditions: exon1htt(103Q)mCFP cell line, aggregate imaging, at 2 µM; inhibition of aggregation: stronger effect = higher value; nuclei count: measured here: cell count, toxicity
# [2] = endothelial E-selectin expression blockers – imaging, HUVEC, immunofluorescence, MLSMR starter and 10KST1 sets, primary screen (AID 487;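 active = visually confirmed hit in the image check and inhibition above 20%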;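 for inhibition: signal is fraction of cell area covered by stained E-selectin grains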;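 for nuclei count: 100% = median nuclei count of all wells on the same plate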); conditions: HUVEC TNFalpha-induced E-selectin immunofluorescence imaging, at 2 µM; inhibition: stronger effect = higher value; nuclei count: measured here: cell number, toxicity
# [3] = Primary imaging screen for DUSP6 inhibitors that restore phospho-Erk in transfected HeLa cells, chemical complementation (AID 609;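 active = compounds giving at least 50% inhibition in the cell-based MKP-3 phosphatase rescue imaging test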;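 for inhibition: phospho-Erk level distribution per well compared with pooled transfected vehicle control wells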); conditions: HeLa MKP-3 transfected, phospho-Erk imaging KS statistic, at 10 µM, cells stimulated with TPA for 15 min
# [4] = target: Dual specificity protein phosphatase 6 (Homo sapiens) (UniProt Q16828); assay: as above; conditions: HeLa MKP-3 transfected, phospho-Erk imaging KS statistic; at 10 µM; stronger effect = higher value; cells stimulated with TPA for 15 min
# [5] = target: Voltage-gated potassium channel subunit beta-2 (Rattus norvegicus) (UniProt P62483); assay: inhibitors of rat Kvbeta2 reductase activity – biochemical, NADPH fluorescence, primary screen (AID 622;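 active = fluorescence slope higher than the sample average by over 3 SD, cut at about -0.22 in these data, passing the limit was not always enough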;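 note: slope of raw intensity against log time taken from 70 to 1610 s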); conditions: recombinant KvBeta, 4-cyanobenzaldehyde reduction, at 10 µM, stronger effect = higher value
# [6] = target: Voltage-gated potassium channel subunit beta-2 (Rattus norvegicus) (UniProt P62483); assay: enhancers of rat Kvbeta2 NADPH turnover – biochemical, NADPH fluorescence, primary screen (AID 623;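 active = NADPH fluorescence slope more negative than the mean of all samples by about 3 SD, 99.7% confidence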;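 note: fluorescence intensity change per second fitted from 20 to 320 s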); conditions: Recombinant KvBeta, NADPH fluorescence decrease slope, 10 min; at 10 µM; stronger effect = lower value
# [7] = target: Alpha-2C adrenergic receptor (Homo sapiens) (UniProt P18825); assay: compounds altering alpha2C-coupled GIRK flux – cell-based, HEK293 alpha2C/GIRK1/2, thallium flux, primary screen (AID 624;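 active = fluorescence slope after compound addition differing from the mean of all screened samples at 99.7% confidence, in either direction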;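 note: slope of fluorescence ratio to pre-addition baseline per second over 15 to 24 s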); conditions: thallium flux BTC fluorescence, at 10 µM, actives lie on both sides
# [8] = inhibitors of larval lipid processing in zebrafish, primary screen, whole organism, PED6 fluorescence, gall bladder and intestine (AID 686;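 active = a full or partial loss of lipid-probe fluorescence in the fish gall bladder, intestine or both, judged by eye; inactive = no fluorescence loss, or compound toxic to the fish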;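 note: larvae 5 to 7 days old with five fish per well; signal comes from phospholipase A2 cleavage of quenched PED6 carried via bile; overnight exposure to compound and PED6 before scoring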); conditions: Zebrafish larvae PED6 lipid processing, fluorescence scoring; screened at 20 µM (by protocol)
# [9] = loss of swimming-algae plug formation – whole organism, Chlamydomonas reinhardtii, WT vs cilia-less mutant, absorbance, 96-well, primary screen (AID 463189); conditions: Chlamydomonas reinhardtii gravitaxis, OD600 absorbance, 2 days; at 10 µM; stronger effect = higher value;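 note: 0% = wild type cc124 cells in DMSO and 100% = ciliumless bld1 mutant cells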
# [10] = blockers of RIG-like receptor reporter activation – cell-based, Sendai virus stimulus, luciferase, 10K MLSCN set, TLR/RLR signaling modifier project, primary screen (AID 602276;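 active = inhibition at or above 50% at 10 µM; inactive = inhibition below 50%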;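 note: firefly luciferase from ISG56 promoter only with Renilla not read in this screen; 0% = Sendai virus plus DMSO and 100% = medium plus DMSO without virus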); conditions: HEK293 RL24 IRF3 luciferase reporter, at 10 µM, stronger effect = higher value
# [11] = TLR3 IRF3 reporter activation blockers – cell-based, poly I:C stimulus, luciferase, 10K MLSCN set, primary screen (AID 602277;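 active = inhibition of the reporter signal at or above 50%; inactive = inhibition below 50%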); conditions: HEK293-TLR3 RL24 IRF3 luciferase reporter, at 10 µM, stronger effect = higher value
# [12] = target: Muscarinic acetylcholine receptor M4 (Homo sapiens) (UniProt P08173); assay: M4-linked GIRK flux change, two-sided – cell-based, HEK293 M4/GIRK, thallium flux, BTC-AM, M4 allosteric agonist project, primary screen (AID 625;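 active = fluorescence slope after compound addition differing from the mean of all tested samples at 99.7% confidence, mostly higher but some lower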;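 note: thallium influx through GIRK channels coupled to M4 in HEK293 cells with BTC-AM dye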); conditions: at 10 µM, actives lie on both sides
# [13] = measured here: cell density z-score
# [14] = measured here: nuclear c-Myc green intensity z-score
# [15] = measured here: nuclear pErk red intensity z-score, stronger effect = higher value
# Chain of Dual specificity protein phosphatase 6 (Homo sapiens) (Q16828 whole entry, looked up): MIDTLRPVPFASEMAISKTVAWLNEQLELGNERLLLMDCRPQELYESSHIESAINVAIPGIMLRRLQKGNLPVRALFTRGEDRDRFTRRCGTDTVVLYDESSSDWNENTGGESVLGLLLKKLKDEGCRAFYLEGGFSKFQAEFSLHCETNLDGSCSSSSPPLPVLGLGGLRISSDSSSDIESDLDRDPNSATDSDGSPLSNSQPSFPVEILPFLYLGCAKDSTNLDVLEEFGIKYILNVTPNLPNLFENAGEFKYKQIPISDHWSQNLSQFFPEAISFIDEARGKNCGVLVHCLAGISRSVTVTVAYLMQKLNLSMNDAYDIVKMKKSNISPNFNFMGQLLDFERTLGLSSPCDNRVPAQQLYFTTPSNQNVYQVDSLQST
# Chain of Alpha-2C adrenergic receptor (Homo sapiens) (P18825 whole entry, looked up): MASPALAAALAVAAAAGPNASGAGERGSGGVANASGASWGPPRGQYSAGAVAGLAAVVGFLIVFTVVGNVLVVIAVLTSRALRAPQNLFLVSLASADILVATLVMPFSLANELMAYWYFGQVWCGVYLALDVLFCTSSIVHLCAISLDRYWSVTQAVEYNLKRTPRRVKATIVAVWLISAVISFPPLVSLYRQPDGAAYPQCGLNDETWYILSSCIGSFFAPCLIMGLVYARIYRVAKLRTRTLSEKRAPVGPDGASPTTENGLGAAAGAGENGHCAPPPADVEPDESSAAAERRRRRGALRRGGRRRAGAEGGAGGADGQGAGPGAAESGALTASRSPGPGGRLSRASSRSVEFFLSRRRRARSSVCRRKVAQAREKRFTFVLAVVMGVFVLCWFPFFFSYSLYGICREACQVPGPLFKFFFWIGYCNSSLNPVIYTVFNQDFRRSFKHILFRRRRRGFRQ
# Chain of Voltage-gated potassium channel subunit beta-2 (Rattus norvegicus) (P62483 whole entry, looked up): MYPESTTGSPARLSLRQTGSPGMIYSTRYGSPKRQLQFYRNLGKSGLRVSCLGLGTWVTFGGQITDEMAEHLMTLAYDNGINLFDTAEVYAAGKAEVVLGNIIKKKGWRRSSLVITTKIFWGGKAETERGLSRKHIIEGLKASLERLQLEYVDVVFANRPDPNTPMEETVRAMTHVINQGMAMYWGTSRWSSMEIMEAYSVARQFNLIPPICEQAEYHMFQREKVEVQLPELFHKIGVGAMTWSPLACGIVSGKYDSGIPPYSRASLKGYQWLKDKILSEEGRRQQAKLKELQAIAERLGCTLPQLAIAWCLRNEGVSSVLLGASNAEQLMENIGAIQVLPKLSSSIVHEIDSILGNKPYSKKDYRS
# Chain of Muscarinic acetylcholine receptor M4 (Homo sapiens) (P08173 whole entry, looked up): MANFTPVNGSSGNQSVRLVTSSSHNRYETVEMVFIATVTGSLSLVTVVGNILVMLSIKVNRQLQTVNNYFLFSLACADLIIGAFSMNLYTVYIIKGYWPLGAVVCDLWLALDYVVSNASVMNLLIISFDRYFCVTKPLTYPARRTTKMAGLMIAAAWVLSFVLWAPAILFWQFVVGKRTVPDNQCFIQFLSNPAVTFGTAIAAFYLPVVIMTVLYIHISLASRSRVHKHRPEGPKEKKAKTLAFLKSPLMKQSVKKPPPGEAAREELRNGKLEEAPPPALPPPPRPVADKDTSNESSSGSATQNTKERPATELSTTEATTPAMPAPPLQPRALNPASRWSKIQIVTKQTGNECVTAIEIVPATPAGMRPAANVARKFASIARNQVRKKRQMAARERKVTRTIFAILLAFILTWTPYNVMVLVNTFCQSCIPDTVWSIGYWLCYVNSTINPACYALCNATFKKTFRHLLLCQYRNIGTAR
Structure (SMILES),inhibition of aggregation [1],nuclei count [1] [%],inhibition [2],nuclei count [2] [%],"z-score [3, 13]","z-score [3, 14]","z-score [3, 15]",inhibition [4],fluorescence slope [5],NADPH fluorescence slope [6],slope [7],outcome [8],inhibition [9],inhibition [10],inhibition [11],fluorescence slope [12]
CC(C)NCC(O)COc1ccc(CC(N)=O)cc1 (stereo unspecified),-3.8% (inactive),97.3,-96.5% (inactive),135,-1.26,-0.177,-0.441,-2.46% (inactive),-0.47 (inactive),1.8e-05 (inactive),0.00481 (inactive),inactive,-6.18% (inactive) and -8.19% (inactive),-12.5% (inactive),-8.56% (inactive),–
NS(=O)(=O)c1cc2c(cc1C(F)(F)F)NCNS2(=O)=O,0% (inactive),106,-96.4% (inactive),114,-1.02,0.57,-0.708,3.45% (inactive),-0.444 (inactive),-4.4e-05 (inactive),0.00463 (inactive),inactive,-11.3% (inactive),5.25% (inactive),24.3% (inactive),–
CCc1oc2ccccc2c1C(=O)c1cc(Br)c(O)c(Br)c1,-4.4% (inactive),98,-113% (inactive),132,0.0952,0.368,0.987,17.3% (inactive),-0.429 (inactive),3.1e-06 (inactive),0.00421 (inactive),inactive; toxic,129% (active),18.5% (inactive),30.1% (inactive),–
CCCC1O[C@@H]2C[C@H]3[C@@H]4CCC5=CC(=O)C=C[C@]5(C)[C@H]4[C@@H](O)C[C@]3(C)[C@]2(C(=O)CO)O1 (stereo partly specified),-17.2% (inactive),58,-133% (inactive),138,0.229,-0.532,-0.405,13.3% (inactive),-0.423 (inactive),1.2e-05 (inactive),0.00479 (inactive),inactive,6.85% (inactive) and -4.63% (inactive),0.287% (inactive),58.3% (active),–
N[C@@H](Cc1cc(I)c(Oc2ccc(O)c(I)c2)c(I)c1)C(=O)O,2.4% (inactive),100,-50.6% (inactive),107,1.52,-0.0364,-0.441,9.37% (inactive),-0.512 (inactive),-3.3e-05 (inactive),0.00387 (inactive),inactive,36.6% (inactive),20.4% (inactive),29.6% (inactive),–
CCN1CCN(C(=O)N[C@@H](C(=O)N[C@@H]2C(=O)N3[C@@H]2SC(C)(C)[C@@H]3C(=O)O)c2ccccc2)C(=O)C1=O,2.8% (inactive),97.2,-1.2% (inactive),101,-0.734,-0.264,-1.18,5.42% (inactive),-0.465 (inactive),-4.7e-05 (inactive),0.0054 (inactive),inactive,-8.35% (inactive),6.7% (inactive),14.4% (inactive),–
Oc1c(I)cc(Cl)c2cccnc12,-1.7% (inactive),76.8,-52% (inactive),108,-0.367,0.593,-0.324,23.4% (inactive),-0.459 (inactive),-3.6e-05 (inactive),0.00439 (inactive),inactive,-0.595% (inactive),0.651% (inactive),31.6% (inactive),–
CN1CC(=O)Nc2ccc(F)cc2C1=O,–,–,-12.8% (inactive),108,-0.408,1.54,-1.19,7.48% (inactive),-0.414 (inactive),-5.5e-06 (inactive),–,inactive,-6.78% (inactive),–,–,0.0056 (inactive)
CC1(C)CC(=O)C(C=N)=C(O)C1,–,–,-29.4% (inactive),169,-0.419,-0.908,0.177,-3.98% (inactive),-0.384 (inactive),-3.8e-05 (inactive),–,inactive,3.24% (inactive),–,–,0.00587 (inactive)
CC1=NS(=O)(=O)c2cc(Cl)ccc2N1,–,–,-68% (inactive),105,0.557,0.773,-0.365,19.2% (inactive),-0.43 (inactive),-5.9e-05 (inactive),0.00504 (inactive),inactive,-5.98% (inactive) and 10.3% (inactive),15.7% (inactive),41.7% (inactive),–
COc1ccc(Cn2ccnc2)cc1Br,–,–,-47% (inactive),141,-0.527,1.89,-0.19,18.9% (inactive),-0.302 (inactive),1.1e-06 (inactive),–,inactive,109% (active),–,–,0.00733 (inactive)
CC1(C)S[C@@H]2[C@H](NC(=O)[C@H](N)c3ccccc3)C(=O)N2[C@H]1C(=O)O,–,–,-51.2% (inactive),131,-0.832,-1.51,1.6,-8.38% (inactive),-0.459 (inactive),1.8e-05 (inactive),0.0053 (inactive),inactive,-0.692% (inactive),7.78% (inactive),28.7% (inactive),–
O=P(O)(c1ccccc1)c1ccccc1O,–,–,2% (inactive),77.2,0.571,0.329,0.814,5.57% (inactive),-0.452 (inactive),-1.5e-05 (inactive),–,inactive,28.7% (inactive),–,–,0.00546 (inactive)
COc1ccc(CSc2nnc(C)n2N)cc1Br,–,–,-82.3% (inactive),182,1.41,-2.02,0.078,13.2% (inactive),-0.395 (inactive),-5.4e-05 (inactive),–,inactive,5.58% (inactive),–,–,0.00742 (inactive)
CC(C)c1nc2sc3c(c2c(=O)o1)CCCC3,–,–,-11.8% (inactive),143,-0.957,1.42,1.08,13.2% (inactive),-0.376 (inactive),-6.4e-05 (inactive),–,inactive,22.9% (inactive),–,–,0.00562 (inactive)
COc1cc2nc(N3CCN(C(=O)C4CCCO4)CC3)nc(N)c2cc1OC (stereo unspecified),-7.9% (inactive),82,-29.4% (inactive),105,1.01,-0.263,-0.73,16.8% (inactive),–,–,–,inactive,3.5% (inactive) and -0.975% (inactive),16.1% (inactive),30.2% (inactive),–
CN(C)CCCN1c2ccccc2CCc2ccccc21,–,–,-9.2% (inactive),128,-0.894,-0.347,2.03,-12.3% (inactive),-0.545 (inactive),-3.3e-05 (inactive),0.00498 (inactive),inactive,-3.09% (inactive) and 37.3% (inactive),-11.2% (inactive),5.17% (inactive),–
CCCOc1cccc(CN2CCCCC2c2cccnc2)c1 (stereo unspecified),–,–,-33.4% (inactive),153,0.13,0.714,-0.468,5.57% (inactive),-0.369 (inactive),1.8e-06 (inactive),–,inactive,-12.9% (inactive),–,–,0.00674 (inactive)
NC(N)=Nc1nc(CSCC/C(N)=N/S(N)(=O)=O)cs1,0.8% (inactive),101,-48.3% (inactive),116,-1.28,1.78,-1.37,16.8% (inactive),–,–,0.00523 (inactive),inactive,2.23% (inactive) and -8.71% (inactive),13.5% (inactive),42.5% (inactive),–
COc1ccc(-c2coc3cc(O)cc(O)c3c2=O)cc1,9.1% (inactive),116,–,–,-0.996,0.921,0.72,10.2% (inactive),-0.544 (inactive),-4.1e-06 (inactive),0.00576 (inactive),inactive,-12.4% (inactive),-90.2% (inactive),-200% (inactive),–
O=C(CCN1CCc2ccccc2CC1)c1ccc2c(c1)OCCO2,–,–,-194% (inactive),154,1.21,0.758,0.122,9.39% (inactive),-0.406 (inactive),-5.2e-05 (inactive),–,inactive,40.1% (inactive),–,–,0.00461 (inactive)
CC[C@]1(O)C[C@@H]2CN(CCc3c([nH]c4ccccc34)[C@@](C(=O)OC)(c3cc4c(cc3OC)N(C)[C@H]3[C@@](O)(C(=O)OC)[C@H](OC(C)=O)[C@]5(CC)C=CCN6CC[C@]43[C@@H]65)C2)C1,–,–,-205% (inactive),78,-0.32,-0.704,1.1,-12.3% (inactive),-0.495 (inactive),-2.5e-05 (inactive),0.00463 (inactive),inactive,-7.31% (inactive),23.8% (inactive),90.5% (active),–
CCN(CC)CCNC(=O)c1ccc(N)cc1,–,–,-57.1% (inactive),133,1.09,-0.602,-0.833,3.59% (inactive),-0.52 (inactive),-0.000102 (inactive),0.00563 (inactive),inactive,3.94% (inactive) and 1.02% (inactive),-2.32% (inactive),3.63% (inactive),–
O=C(CCCN1CCC(O)(c2ccc(Cl)cc2)CC1)c1ccc(F)cc1,–,–,-112% (inactive),130,1.12,-0.669,-0.889,10.2% (inactive),-0.485 (inactive),-4.2e-05 (inactive),–,–,-2.31% (inactive) and 3.84% (inactive),-13% (inactive),-5.69% (inactive),0.00387 (inactive)
Fc1ccc(C(c2ccc(F)cc2)N2CCN(C/C=C/c3ccccc3)CC2)cc1,–,–,-61.3% (inactive),124,-0.381,1.96,-1.06,23.4% (inactive),-0.463 (inactive),-6.2e-05 (inactive),0.00453 (inactive),inactive; toxic,-8.15% (inactive) and 80.3% (active),10.5% (inactive),42.4% (inactive),–
